According to PubChem BioAssay (NCATS):
Records with an inconclusive call do not appear. The list shows a part of the results. Where a call stands in place of a potency, no number is given. Activity calls are given as the source filed them. The call rests on the fitted dose curve; in most records, active means well fitted curve in the direction sought with a large enough effect; inconclusive means small, poorly fitted or top-dose-only effect, or another doubt; inactive means no such curve, though single readings can be large; an effect the other way counts as inactive or inconclusive.

Columns and labels:
[1] = qHTS for Inhibitors of the vitamin D receptor (VDR): Hit Validation using a Texas Red Assay (AID 602201); further: potency means the concentration at half of the fitted maximal effect
How it was run: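 Fluorescence polarization (Ex 595/Em 615 nm) of Texas Red (7 nM) with 1.5 uM VDR-LBD and LG19078 (final concentrations). Compounds were incubated for 2 hours at room temperature.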

[2] = molecular target: Cytochrome P450 2C9 (Homo sapiens) (UniProt P11712); experiment: qHTS Assay for Inhibitors and Substrates of Cytochrome P450 2C9 (AID 883); further: potency means the concentration at half of the fitted maximal effect; nearly all actives have a fitted effect of over 60% in size
Sequence of Cytochrome P450 2C9 (Homo sapiens) (P11712 whole entry, looked up): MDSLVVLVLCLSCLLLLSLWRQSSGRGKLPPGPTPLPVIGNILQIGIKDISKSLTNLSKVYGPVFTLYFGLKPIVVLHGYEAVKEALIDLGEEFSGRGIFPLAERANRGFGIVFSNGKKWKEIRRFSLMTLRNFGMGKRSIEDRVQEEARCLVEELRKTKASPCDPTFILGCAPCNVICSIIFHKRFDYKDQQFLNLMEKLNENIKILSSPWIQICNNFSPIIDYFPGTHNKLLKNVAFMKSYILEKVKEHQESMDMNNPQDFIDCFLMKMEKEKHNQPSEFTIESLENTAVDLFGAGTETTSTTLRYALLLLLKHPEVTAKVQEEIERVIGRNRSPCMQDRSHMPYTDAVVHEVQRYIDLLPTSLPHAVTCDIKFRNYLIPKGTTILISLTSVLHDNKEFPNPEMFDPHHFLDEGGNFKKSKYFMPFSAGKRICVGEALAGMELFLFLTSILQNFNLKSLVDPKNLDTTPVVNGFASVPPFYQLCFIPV
How it was run: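 Human CYP2C9 (10nM) hydroxylated Luciferin-H (100uM, at its KM) to luciferin in 25mM KPO4. Compound was preincubated 10 min at 37C, then NADPH regeneration started a 60 min reaction at 37C. Luminescence was read after detection reagent, normalized to 57uM sulphaphenazole.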

[3] = molecular target: Cytochrome P450 3A4 (Homo sapiens) (UniProt P08684); experiment: qHTS Assay for Activators of Cytochrome P450 3A4 (AID 885); further: nearly all actives have a fitted effect of over 65% in size
Sequence of Cytochrome P450 3A4 (Homo sapiens) (P08684 whole entry, looked up): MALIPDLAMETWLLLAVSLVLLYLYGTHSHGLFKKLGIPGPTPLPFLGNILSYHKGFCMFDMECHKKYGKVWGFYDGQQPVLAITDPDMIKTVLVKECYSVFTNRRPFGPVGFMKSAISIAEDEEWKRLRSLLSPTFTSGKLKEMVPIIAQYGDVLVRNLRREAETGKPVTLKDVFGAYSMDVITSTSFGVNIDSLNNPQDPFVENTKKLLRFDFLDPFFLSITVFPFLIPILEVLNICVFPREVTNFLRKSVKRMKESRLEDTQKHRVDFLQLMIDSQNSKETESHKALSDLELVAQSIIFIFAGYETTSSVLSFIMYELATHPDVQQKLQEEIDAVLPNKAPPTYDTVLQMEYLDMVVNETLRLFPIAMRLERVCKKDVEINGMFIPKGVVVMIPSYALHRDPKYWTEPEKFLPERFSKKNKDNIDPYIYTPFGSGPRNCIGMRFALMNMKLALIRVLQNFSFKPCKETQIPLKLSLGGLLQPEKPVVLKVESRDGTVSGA
How it was run: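 Signal was normalized against complete inhibition by 57 uM ketoconazole. The reaction used 20nM CYP3A4 with 25uM Luciferin-PPXE, 10-min compound preincubation and a 60-min NADPH-supported step at RT.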

[4] = molecular target: Cytochrome P450 2C19 (Homo sapiens) (UniProt P33261); experiment: qHTS Assay for Inhibitors and Substrates of Cytochrome P450 2C19 (AID 899); further: potency means the concentration at half of the fitted maximal effect; nearly all actives have a fitted effect of over 60% in size
Sequence of Cytochrome P450 2C19 (Homo sapiens) (P33261 whole entry, looked up): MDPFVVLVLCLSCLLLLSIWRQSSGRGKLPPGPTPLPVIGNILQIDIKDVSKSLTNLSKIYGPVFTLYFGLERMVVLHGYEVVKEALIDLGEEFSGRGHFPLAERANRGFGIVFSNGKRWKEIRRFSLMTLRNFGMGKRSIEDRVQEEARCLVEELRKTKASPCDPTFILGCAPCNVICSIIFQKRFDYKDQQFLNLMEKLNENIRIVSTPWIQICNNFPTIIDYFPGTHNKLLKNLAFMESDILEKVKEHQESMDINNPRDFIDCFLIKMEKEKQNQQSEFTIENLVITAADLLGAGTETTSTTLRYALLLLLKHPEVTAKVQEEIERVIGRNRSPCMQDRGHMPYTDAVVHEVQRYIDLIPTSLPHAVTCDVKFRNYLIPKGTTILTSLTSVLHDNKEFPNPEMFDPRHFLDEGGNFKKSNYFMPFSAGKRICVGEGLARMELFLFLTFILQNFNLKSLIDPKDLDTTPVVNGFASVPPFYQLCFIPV
How it was run: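 Human CYP2C19 (5nM) with Luciferin-H EGE at 10uM (its KM) in 50mM KPO4 was preincubated with compound for 10 min at 37C. NADPH regeneration started a 60 min 37C reaction. Luciferin was read by luminescence, normalized to 57uM ketoconazole.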

[5] = molecular target: Tumor susceptibility gene 101 protein (Homo sapiens) (UniProt Q99816); experiment: qHTS Assay for Iinhibitors of HIV-1 Budding by Blocking the Interaction of PTAP/TSG101: Hit Validation (AID 651600); further: potency means the concentration at half of the fitted maximal effect; nearly all actives have a fitted effect of over 70% in size
Sequence of Tumor susceptibility gene 101 protein (Homo sapiens) (Q99816 whole entry, looked up, the tested form may be a part): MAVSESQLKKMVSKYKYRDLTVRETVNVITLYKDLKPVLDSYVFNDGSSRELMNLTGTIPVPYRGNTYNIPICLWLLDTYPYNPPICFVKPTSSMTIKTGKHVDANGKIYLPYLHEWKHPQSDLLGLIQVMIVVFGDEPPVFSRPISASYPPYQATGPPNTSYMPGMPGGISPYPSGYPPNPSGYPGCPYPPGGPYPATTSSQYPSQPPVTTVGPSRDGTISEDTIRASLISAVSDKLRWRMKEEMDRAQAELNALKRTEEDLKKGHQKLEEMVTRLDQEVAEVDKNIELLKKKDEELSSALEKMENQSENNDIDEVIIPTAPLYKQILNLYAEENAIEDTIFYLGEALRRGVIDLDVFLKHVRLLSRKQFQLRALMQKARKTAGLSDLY
How it was run: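 Compounds are added to the Tsg101 binding domain (10 uM final) in pH 7.5 HEPES buffer. FITC-PTAP peptide follows at 50 nM final. After 20 min at r.t., polarized FITC emission is measured.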

[6] = qHTS for Inhibitors of WRN Helicase: Thiazole Orange DNA Binding Counterscreen (AID 720499);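 further: drop in dye fluorescence marks compound binding to DNA; nearly all actives have a fitted effect of over 60% in size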
How it was run: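 Fluorescence at 530 nm (excitation 480 nm) is measured after compounds incubate 15 min at room temperature with unlabeled DNA (50 nM) bound to thiazole orange (100 nM). Decreased signal indicates nonspecific DNA binding.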

[7] = molecular target: RecQ-like DNA helicase BLM (Homo sapiens) (UniProt P54132); experiment: qHTS for Inhibitors of WRN Helicase: BLM Helicase Counterscreen for WRN Inhibitors (AID 720503); further: nearly all actives have a fitted effect of over 60% in size
Sequence of RecQ-like DNA helicase BLM (Homo sapiens) (P54132 whole entry, looked up): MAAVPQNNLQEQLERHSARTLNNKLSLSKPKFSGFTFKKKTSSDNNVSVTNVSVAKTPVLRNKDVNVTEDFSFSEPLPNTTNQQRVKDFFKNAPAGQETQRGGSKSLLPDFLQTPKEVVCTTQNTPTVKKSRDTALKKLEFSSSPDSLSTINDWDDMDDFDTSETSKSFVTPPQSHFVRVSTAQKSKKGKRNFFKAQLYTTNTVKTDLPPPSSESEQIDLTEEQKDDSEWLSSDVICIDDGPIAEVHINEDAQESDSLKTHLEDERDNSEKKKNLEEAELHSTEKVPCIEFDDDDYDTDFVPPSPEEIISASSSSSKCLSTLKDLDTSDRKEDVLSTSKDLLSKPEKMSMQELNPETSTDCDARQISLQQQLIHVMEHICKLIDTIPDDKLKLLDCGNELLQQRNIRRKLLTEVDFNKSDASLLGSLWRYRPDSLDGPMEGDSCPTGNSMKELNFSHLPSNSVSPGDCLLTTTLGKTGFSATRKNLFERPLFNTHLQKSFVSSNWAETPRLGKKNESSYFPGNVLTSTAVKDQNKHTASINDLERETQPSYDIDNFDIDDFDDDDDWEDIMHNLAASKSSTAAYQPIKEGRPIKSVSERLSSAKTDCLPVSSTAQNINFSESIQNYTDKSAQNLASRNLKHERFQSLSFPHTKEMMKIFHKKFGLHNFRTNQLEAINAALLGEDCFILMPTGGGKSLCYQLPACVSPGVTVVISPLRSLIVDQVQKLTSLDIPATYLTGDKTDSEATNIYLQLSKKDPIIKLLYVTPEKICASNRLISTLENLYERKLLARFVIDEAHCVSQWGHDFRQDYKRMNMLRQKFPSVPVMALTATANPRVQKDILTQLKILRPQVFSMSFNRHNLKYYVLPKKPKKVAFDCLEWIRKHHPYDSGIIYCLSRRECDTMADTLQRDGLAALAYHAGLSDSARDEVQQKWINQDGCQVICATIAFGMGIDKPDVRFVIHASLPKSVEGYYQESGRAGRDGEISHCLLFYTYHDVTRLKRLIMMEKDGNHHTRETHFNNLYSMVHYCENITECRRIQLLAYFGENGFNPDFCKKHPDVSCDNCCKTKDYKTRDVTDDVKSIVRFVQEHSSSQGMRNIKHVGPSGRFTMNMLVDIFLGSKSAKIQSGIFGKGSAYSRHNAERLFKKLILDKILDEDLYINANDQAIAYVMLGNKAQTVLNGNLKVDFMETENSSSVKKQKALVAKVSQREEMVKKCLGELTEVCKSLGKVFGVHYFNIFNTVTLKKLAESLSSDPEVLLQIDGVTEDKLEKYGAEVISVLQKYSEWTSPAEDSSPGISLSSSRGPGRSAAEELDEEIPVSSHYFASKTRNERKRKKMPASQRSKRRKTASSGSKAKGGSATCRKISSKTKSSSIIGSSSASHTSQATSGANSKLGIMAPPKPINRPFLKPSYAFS
How it was run: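 Reactions were started with 100 nM DNA substrate and 2 mM ATP (final) after compound and 1 nM BLM stood 15 min at room temperature in Tris-HCl pH 8.0 buffer with NaCl, MgCl2, DTT and Tween-20. Two red-fluorescence reads 15 min apart were normalized against DMSO and no-enzyme wells.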

[8] = molecular target: Luciferin 4-monooxygenase (Photinus pyralis) (UniProt P08659); experiment: Biochemical firefly luciferase enzyme assay for NPC (AID 624030);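 further: purified P. pyralis luciferase at 10 nM with luciferin and ATP substrate; series mostly up to about 59 µM; nearly all actives have a fitted effect of over 70% in size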
Sequence of Luciferin 4-monooxygenase (Photinus pyralis) (P08659 whole entry, looked up): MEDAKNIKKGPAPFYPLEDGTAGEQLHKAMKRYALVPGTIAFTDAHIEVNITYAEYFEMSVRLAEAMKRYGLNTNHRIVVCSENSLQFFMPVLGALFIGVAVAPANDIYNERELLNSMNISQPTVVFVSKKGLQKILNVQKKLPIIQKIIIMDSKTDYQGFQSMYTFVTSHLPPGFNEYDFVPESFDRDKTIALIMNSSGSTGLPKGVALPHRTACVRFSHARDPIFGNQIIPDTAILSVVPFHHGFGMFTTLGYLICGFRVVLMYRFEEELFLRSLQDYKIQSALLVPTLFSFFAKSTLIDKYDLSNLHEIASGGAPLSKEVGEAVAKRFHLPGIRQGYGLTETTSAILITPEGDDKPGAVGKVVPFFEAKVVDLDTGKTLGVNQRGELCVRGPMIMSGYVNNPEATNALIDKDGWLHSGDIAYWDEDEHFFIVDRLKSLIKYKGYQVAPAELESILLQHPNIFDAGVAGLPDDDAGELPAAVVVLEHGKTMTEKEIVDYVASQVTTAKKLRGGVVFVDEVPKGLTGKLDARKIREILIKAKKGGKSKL
How it was run: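 Counter-screen for direct inhibition of the luciferase enzyme by approved-drug library compounds, run at 10 nM enzyme in 50 mM Tris acetate (final). Luminescence was read within 5 min of enzyme-buffer addition and normalized to PTC124 versus DMSO (0%).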

SMILES: c1ccc(-c2nnc3sc(-c4csc5c4CCCC5)nn23)cc1
- Potency [1]: 22.4 µM (active)

SMILES: COc1cc(/C=C2\C(=O)ON=C2c2ccccc2)cc(Br)c1O
- Potency [1]: inactive

SMILES: O=C(/C=C/c1cccnc1)c1ccc([N+](=O)[O-])cc1
- Potency [1]: 3.16 µM (active)

SMILES: O=C(Nc1ccccc1)c1nc(S(=O)(=O)Cc2ccccc2F)ncc1Cl
- Potency [1]: 2.82 µM (active)

SMILES: O=S(=O)(/C(=C/c1ccc(C(F)(F)F)cc1)c1nc2ccccc2[nH]1)c1ccccc1
- Potency [1]: inactive

SMILES: CC1(C)CC(=O)C(C(C2=C(O)CC(C)(C)CC2=O)c2ccc(O)c([N+](=O)[O-])c2)=C(O)C1
- Potency [1]: inactive

SMILES: O=[N+]([O-])c1ccc(C2=Nn3c(Cn4nnc5ccccc54)nnc3SC2)cc1
- Potency [1]: 25.1 µM (active)

SMILES: CCC(C)(C)n1nnnc1C(c1ccc(O)c(OC)c1)N1CCc2ccccc2C1 (configuration not stated)
- Potency [1]: 25.1 µM (active)

SMILES: O=c1[nH]c(/C=C/c2ccccc2)c([N+](=O)[O-])c(=O)[nH]1
- Potency [1]: inactive

SMILES: CCC(=O)Nc1cccc(C(=O)/C=C/c2cc(Br)ccc2OC)c1
- Potency [1]: 28.2 µM (active)

SMILES: COc1cccc(/C=C2\C(=O)N(c3cccc(C)c3)C(=O)c3ccccc32)c1
- Potency [1]: 14.1 µM (active)

SMILES: Cc1ccc(NN2C(=O)C=C(c3ccccc3)C2=O)cc1
- Potency [1]: inactive

SMILES: O=C1C(=O)c2c(C(=O)c3ccccc3)coc2-c2ccccc21
- Potency [1]: inactive

SMILES: COCCN(CC(=O)NC1CCCCC1)C(=O)/C=C/C(=O)c1ccc(OC)cc1O
- Potency [1]: inactive

SMILES: Cc1cc2nc3ccc(N(C)C)cc3nc2cc1N
- Potency [1]: 3.55 µM (active)

SMILES: CCCOc1ccc(/C=C2/C(=O)ON=C2C)cc1OCC
- Potency [1]: 15.8 µM (active)

SMILES: Oc1cc2c(cc1C(c1ccc(Cl)c(Cl)c1)N1CCCC1)OCO2 (configuration not stated)
- Potency [1]: 8.91 µM (active)

SMILES: O=C1C=C(c2ccccc2)C(=O)N1Nc1ccccc1
- Potency [1]: 3.55 µM (active)

SMILES: CCOC(=O)/C(C#N)=C1/C(=O)N(Cc2ccccc2)c2ccccc21
- Potency [1]: inactive

SMILES: Nc1c(N2CCCC2)cc(Cl)c2nonc12
- Potency [1]: 3.98 µM (active)

SMILES: Cc1cc(C(C2C(=O)CC(C)(C)CC2=O)C2C(=O)CC(C)(C)CC2=O)cc(C)c1OC(F)F
- Potency [1]: inactive

SMILES: CC(NC(=O)c1sc2cc([N+](=O)[O-])ccc2c1Cl)C(C)(C)C (configuration not stated)
- Potency [1]: 3.55 µM (active)

SMILES: CS(=O)(=O)c1ccc(C(=O)OCc2nnc(-c3ccc(Cl)cc3)o2)cc1[N+](=O)[O-]
- Potency [1]: 8.91 µM (active)

SMILES: Cc1ccc(S(=O)(=O)Oc2ccc(/C=C3\C(=N)N4N=C(S(C)(=O)=O)SC4=NC3=O)cc2)cc1
- Potency [1]: inactive

SMILES: COc1cc(/C=C/C(=O)c2cccc([N+](=O)[O-])c2)cc(OC)c1OC
- Potency [1]: 4.47 µM (active)

SMILES: COC(=O)[C@@]1(Cc2ccc(OC)cc2)[C@H]2c3cc(C(=O)N4CCCC4)n(CCCNc4ncc(C(F)(F)F)cc4Cl)c3C[C@H]2CN1C(=O)c1ccccc1
- Potency [2]: 7.94 µM (active)
- Potency [3]: inactive
- Potency [4]: 3.16 µM (active)

SMILES: COc1ccc(OC)c(-c2c3cc(O)c(=O)cc-3oc3cc(O)c(O)cc23)c1
- Potency [1]: 8.91 µM (active)
- Potency [5]: 32.6 µM (active)

SMILES: CC(=O)N(C1=C(Cl)C(=O)c2ccccc2C1=O)c1ccc(C(=O)O)cc1
- Potency [1]: 3.55 µM (active)
- Potency [6]: inactive
- Potency [7]: inactive

SMILES: COC(=O)/C=C\C(=O)Nc1cccc([N+](=O)[O-])c1
- Potency [6]: inactive
- Potency [7]: inactive

SMILES: CC(CN1CCOCC1)C(Cc1ccccc1)(Cc1ccccc1)C(=O)N1CCCC1 (configuration not stated)
- Potency [8]: inactive

SMILES: CC[C@H]1OC(=O)C[C@@H](O)[C@H](C)[C@@H](O[C@@H]2O[C@H](C)C[C@H](N(C)C)[C@@H]2O)[C@@H](CC=O)C[C@@H](C)C(=O)/C=C\[C@]2(C)O[C@H]2[C@@H]1C
- Potency [8]: inactive

SMILES: C[N+](C)(CCOc1ccccc1)Cc1cccs1 (tested in a mixture with another compound)
- Potency [8]: inactive

SMILES: CO[C@@]1(NC(=O)CSC(F)F)C(=O)N2C(C(=O)O)=C(CSc3nnnn3CCO)CO[C@@H]21
- Potency [8]: inactive

SMILES: CCO[C@@H](Cc1ccc(OCCc2ccc(OS(C)(=O)=O)cc2)cc1)C(=O)O
- Potency [8]: inactive

SMILES: C#CC1(OC(C)=O)CCC2C3CCC4=CC(OC(C)=O)CCC4C3CCC21C (configuration not stated)
- Potency [8]: inactive

SMILES: CC(=O)O[C@H]1CC[C@@]2(C)C(=CCC3C2CC[C@]2(C)C(c4cccnc4)=CCC32)C1 (some centres not stated)
- Potency [8]: inactive

SMILES: CC[C@H](C)[C@H](NC(=O)[C@H](CO)NC(=O)[C@H](CC(N)=O)NC(=O)[C@H](CC(C)C)NC(=O)[C@H](Cc1ccc(O)cc1)NC(=O)[C@H](CCCCN)NC(=O)[C@H](CCCCN)NC(=O)[C@@H](NC(=O)[C@H](C)NC(=O)[C@H](CCSC)NC(=O)[C@H](CCC(N)=O)NC(=O)[C@H](CCCCN)NC(=O)[C@H](CCCNC(=N)N)NC(=O)[C@H](CC(C)C)NC(=O)[C@H](CCCNC(=N)N)NC(=O)[C@@H](NC(=O)[C@H](Cc1ccc(O)cc1)NC(=O)[C@H](CC(N)=O)NC(=O)[C@H](CC(=O)O)NC(=O)[C@@H](NC(=O)[C@H](Cc1ccccc1)NC(=O)[C@@H](NC(=O)[C@H](C)NC(=O)[C@H](CC(=O)O)NC(=O)[C@H](CO)NC(=O)[C@@H](N)Cc1c[nH]cn1)C(C)C)[C@@H](C)O)[C@@H](C)O)C(C)C)C(=O)N[C@@H](CC(C)C)C(=O)N[C@@H](CC(N)=O)C(=O)O
- Potency [8]: inactive

SMILES: CC[C@H](c1ccccc1)c1noc(CCN(CC)CC)n1
- Potency [8]: inactive

SMILES: CC#CCC(C)[C@H](O)/C=C/C1[C@H](O)C[C@@H]2C/C(=C\CCCC(=O)O)C[C@H]12 (some centres not stated)
- Potency [8]: inactive

SMILES: CC(NC(CCc1ccccc1)C(=O)O)C(=O)N1CCCC1C(=O)O (configuration not stated)
- Potency [8]: inactive

SMILES: Cc1c(N)nc([C@@H](CC(N)=O)NC[C@H](N)C(N)=O)nc1C(=O)N[C@H](C(=O)N[C@@H](C)[C@@H](O)[C@@H](C)C(=O)N[C@H](C(=O)NCCc1nc(-c2nc(C(=O)NCCCN[C@H](C)c3ccccc3)cs2)cs1)[C@H](C)O)[C@@H](O[C@H]1O[C@@H](CO)[C@H](O)[C@@H](O)[C@H]1O[C@H]1O[C@@H](CO)[C@@H](O)[C@H](OC(N)=O)[C@H]1O)c1cnc[nH]1
- Potency [8]: inactive

SMILES: O=P(O)(O)OC[C@@H](O)CO
- Potency [8]: inactive

SMILES: COCC1=C(C(=O)OC(C)OC(=O)OC(C)C)N2C(=O)C(NC(=O)/C(=N/OC)c3csc(N)n3)[C@H]2SC1 (some centres not stated)
- Potency [8]: inactive

SMILES: CC(C)(S)C(=O)N[C@H](CS)C(=O)O
- Potency [8]: inactive

SMILES: COc1cc([C@@H]2c3cc4c(cc3[C@@H](O[C@@H]3O[C@H]5CO[C@H](C)O[C@H]5[C@H](O)[C@@H]3O)[C@H]3COC(=O)[C@H]23)OCO4)cc(OC)c1OP(=O)(O)O
- Potency [8]: inactive

SMILES: C=C[C@]1(C)C[C@@H](OC(=O)CO)[C@]2(C)C(C)CC[C@]3(CCC(=O)[C@H]32)[C@@H](C)[C@@H]1O (some centres not stated)
- Potency [8]: inactive

SMILES: CC(=O)O[C@@H]1C(=O)O[C@H]2[C@@H]1OC(=O)[C@@H]2OC(C)=O
- Potency [8]: inactive

SMILES: CC1NC(=O)C(N)CNC(=O)C(C2CCN=C(N)N2)NC(=O)/C(=C/NC(N)=O)NC(=O)C(CNC(=O)CC(N)CCCN)NC1=O (configuration not stated)
- Potency [8]: inactive

SMILES: OCC1(O)OC[C@@H](O)[C@H](O)[C@@H]1O (some centres not stated)
- Potency [8]: inactive

SMILES: CC1(C)S[C@@H]2[C@H](NC(=O)[C@H](N)c3ccccc3)C(=O)N2[C@@H]1C(=O)OCOC(=O)[C@@H]1N2C(=O)C[C@@H]2S(O)(O)C1(C)C
- Potency [8]: inactive

SMILES: CCOC(=O)CCC(=O)OC1C(OC2C(C)C(OC3CC(C)(OC)C(O)C(C)O3)C(C)C(=O)OC(CC)C(C)(O)C(O)C(C)C(=O)C(C)CC2(C)O)OC(C)CC1N(C)C (configuration not stated)
- Potency [8]: inactive
